Shown are actives, neighbours in structure and some others; about 27% of the full set was active somewhere.
CYP2C19 activ = cytochrome P450 2C19 (human) activation; P33261; recombinant CYP2C19, luciferin-H EGE luminescence; stronger effect = higher value; 0 = fully inhibited enzyme, 1 = untreated enzyme; activation factor at 5 µM; 96,000 tested, under 10 active; AID 1025;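 active = activation factor of at least 2 at 5 µM in the primary screen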;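 note: 0 = wells with 2.5 mM tranylcypromine and 1 = vehicle-only wells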
CYP2C19 inhib = blocks human cytochrome P450 2C19; 21% of 96,000 active; P33261; inhibition, % at 5 µM; CYP2C19 Supersomes, luciferin-H EGE luminescence, 30 min;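 active = CYP2C19 inhibition above a set limit at 5 µM in the primary screen, cut at about 50% in these data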;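 note: plate controls were negative control wells for no effect and 2.5 mM tranylcypromine positive control for full effect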
CYP2C9 inhib = inhibitors of human CYP2C9; inhibition, % at 5 µM; P11712; 20% of 96,000 active; CYP2C9 Supersomes, luciferin-H conversion, luminescence;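 active = blocking of liver enzyme CYP2C9 beyond about 50% at 5 µM, limit read from the data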
CYP2C9 act = increases human cytochrome P450 2C9 activity | P11712 | recombinant CYP2C9, luciferin-H conversion, luminescence; stronger effect = higher value; factor 1 = untreated enzyme, 0 = blocked | activation factor at 5 µM | 1.4% of 96,000 active | AID 1024;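 active = activation factor of 2 or more for CYP2C9 at a 5 µM dose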;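 note: 0 = sulfaphenazole-blocked wells and 1 = vehicle-only wells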
Cav32 inh = human Cav3.2 channel inhibition, primary screen; Cav3.2-expressing cells, Fluo-4 calcium fluorescence FDSS; stronger effect = lower value; O95180; 4% of 100,000 active; B-score at 10 µM;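 active = single-dose well whose peak fluorescence ratio is a statistical outlier from its plate by either plate-standardised score or position-corrected B-score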
Target sequence (O95180 whole entry, looked up): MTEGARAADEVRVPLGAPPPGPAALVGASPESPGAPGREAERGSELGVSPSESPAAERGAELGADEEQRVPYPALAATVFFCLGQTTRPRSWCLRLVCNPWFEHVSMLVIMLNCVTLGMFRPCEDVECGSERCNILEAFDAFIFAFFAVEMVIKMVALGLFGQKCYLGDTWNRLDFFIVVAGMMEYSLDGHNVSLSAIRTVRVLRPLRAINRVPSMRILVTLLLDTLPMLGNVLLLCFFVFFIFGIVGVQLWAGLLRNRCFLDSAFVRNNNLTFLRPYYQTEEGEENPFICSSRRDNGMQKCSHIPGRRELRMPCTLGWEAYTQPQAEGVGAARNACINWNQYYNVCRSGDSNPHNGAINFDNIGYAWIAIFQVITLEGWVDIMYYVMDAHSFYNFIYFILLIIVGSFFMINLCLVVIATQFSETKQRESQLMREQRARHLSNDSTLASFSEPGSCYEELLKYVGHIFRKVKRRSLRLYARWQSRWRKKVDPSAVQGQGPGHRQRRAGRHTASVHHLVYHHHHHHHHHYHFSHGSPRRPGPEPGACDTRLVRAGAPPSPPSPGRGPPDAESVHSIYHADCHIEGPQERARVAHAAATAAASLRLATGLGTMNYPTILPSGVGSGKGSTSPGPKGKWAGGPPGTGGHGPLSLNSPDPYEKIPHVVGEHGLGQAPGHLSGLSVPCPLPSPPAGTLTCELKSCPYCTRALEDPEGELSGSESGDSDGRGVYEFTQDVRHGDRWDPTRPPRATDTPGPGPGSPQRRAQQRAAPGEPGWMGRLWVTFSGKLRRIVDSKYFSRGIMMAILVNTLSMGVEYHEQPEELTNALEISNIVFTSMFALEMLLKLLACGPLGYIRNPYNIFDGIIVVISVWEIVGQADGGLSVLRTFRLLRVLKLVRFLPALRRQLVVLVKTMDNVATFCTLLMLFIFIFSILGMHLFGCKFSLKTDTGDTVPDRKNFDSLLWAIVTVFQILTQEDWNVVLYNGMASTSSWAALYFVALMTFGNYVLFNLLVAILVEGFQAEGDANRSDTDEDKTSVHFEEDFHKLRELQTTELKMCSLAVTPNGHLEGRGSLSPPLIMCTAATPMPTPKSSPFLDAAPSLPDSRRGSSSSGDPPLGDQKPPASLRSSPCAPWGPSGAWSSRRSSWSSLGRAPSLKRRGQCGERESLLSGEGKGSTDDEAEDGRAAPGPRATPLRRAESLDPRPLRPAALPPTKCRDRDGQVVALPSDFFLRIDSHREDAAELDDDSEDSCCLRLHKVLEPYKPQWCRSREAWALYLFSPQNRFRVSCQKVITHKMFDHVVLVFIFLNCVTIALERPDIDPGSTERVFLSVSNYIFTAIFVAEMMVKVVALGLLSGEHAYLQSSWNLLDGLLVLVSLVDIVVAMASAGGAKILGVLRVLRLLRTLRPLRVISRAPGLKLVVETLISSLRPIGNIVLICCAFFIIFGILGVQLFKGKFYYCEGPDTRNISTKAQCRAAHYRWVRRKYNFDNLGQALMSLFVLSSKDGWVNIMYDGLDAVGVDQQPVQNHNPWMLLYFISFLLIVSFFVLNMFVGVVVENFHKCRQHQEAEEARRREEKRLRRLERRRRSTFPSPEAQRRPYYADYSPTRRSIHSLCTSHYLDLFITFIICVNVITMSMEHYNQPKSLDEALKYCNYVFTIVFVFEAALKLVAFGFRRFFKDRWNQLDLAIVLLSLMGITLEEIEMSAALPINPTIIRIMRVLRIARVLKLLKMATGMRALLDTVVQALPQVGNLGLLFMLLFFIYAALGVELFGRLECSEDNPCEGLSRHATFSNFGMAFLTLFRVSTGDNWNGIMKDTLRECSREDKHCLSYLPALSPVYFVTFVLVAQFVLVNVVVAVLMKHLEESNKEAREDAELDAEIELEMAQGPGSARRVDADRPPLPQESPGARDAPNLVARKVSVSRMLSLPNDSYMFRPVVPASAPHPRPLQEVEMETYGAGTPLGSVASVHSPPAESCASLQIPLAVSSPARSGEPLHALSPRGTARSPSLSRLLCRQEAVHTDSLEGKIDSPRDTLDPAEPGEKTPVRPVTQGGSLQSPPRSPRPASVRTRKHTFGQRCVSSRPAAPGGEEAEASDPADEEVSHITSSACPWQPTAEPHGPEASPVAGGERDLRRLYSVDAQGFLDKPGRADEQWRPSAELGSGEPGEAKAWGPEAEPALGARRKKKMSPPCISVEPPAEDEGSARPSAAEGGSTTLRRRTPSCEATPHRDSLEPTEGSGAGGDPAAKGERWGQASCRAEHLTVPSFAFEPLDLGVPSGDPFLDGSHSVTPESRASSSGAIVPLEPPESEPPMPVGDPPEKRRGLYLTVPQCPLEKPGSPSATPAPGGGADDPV
Numbers without * were called inactive.

O=C(c1cnn2cccnc12)N1CCN(c2ccccc2)CC1 was read as CYP2C19 activ 0.1, CYP2C19 inhib 87*, CYP2C9 inhib -26, CYP2C9 act 1.3 and Cav32 inh 0.51.
Fc1ccc(-c2nnc(-n3nnc4ccccc43)c3ccccc23)cc1 was read as Cav32 inh 0.54.
Screening O=C(COC(=O)CCC(=O)Nc1nccs1)NCc1ccco1 returned CYP2C19 activ 1, CYP2C19 inhib 2, CYP2C9 inhib -1, CYP2C9 act 1 and Cav32 inh -0.089.
`CC(C)(CN1CCCCC1)NS(=O)(=O)c1ccc(Cl)cc1` gave CYP2C19 activ 0.5, CYP2C19 inhib 55*, CYP2C9 inhib -6, CYP2C9 act 1.1 and Cav32 inh 0.35.
`CCOC(=O)c1nnn(-c2nonc2-n2cccc2)c1C` gave CYP2C19 activ 0.6, CYP2C19 inhib 44, CYP2C9 inhib 41, CYP2C9 act 0.6 and Cav32 inh 0.52.
Screening CCOC(=O)Cn1c(=O)c2c(nc(Br)n2Cc2ccc(Cl)cc2)n(C)c1=O returned CYP2C19 activ 0.6, CYP2C19 inhib 44, CYP2C9 inhib 56*, CYP2C9 act 0.4 and Cav32 inh -1.5.
`O=C(C1CC2CCC1C2)N1CCN(Cc2ccc3c(c2)OCO3)CC1` (stereo not drawn) gave CYP2C19 activ 0.4, CYP2C19 inhib 58*, CYP2C9 inhib 40, CYP2C9 act 0.6 and Cav32 inh 0.13.
`CCCCn1nc2cc(C(=O)NCc3ccc(OC(F)(F)F)cc3)ccc2c1OC` gave CYP2C19 activ 0.8, CYP2C19 inhib 16, CYP2C9 inhib 11, CYP2C9 act 0.9 and Cav32 inh -0.39.
`COc1ccc(S(=O)(=O)N(C)CC(=O)NC2CCCC2)cc1Cl` gave CYP2C19 activ 0.4, CYP2C19 inhib 55*, CYP2C9 inhib -77, CYP2C9 act 1.8 and Cav32 inh 0.054.
Screening O=C(C#Cc1ccccc1)c1ccc([N+](=O)[O-])cc1 returned CYP2C19 activ 0.9, CYP2C19 inhib 9, CYP2C9 inhib 8, CYP2C9 act 0.9 and Cav32 inh -0.6.
Screening CCOc1ccc(-c2n[nH]c(C)c2-c2ccccc2OC)c(O)c1 returned CYP2C19 activ 0.5, CYP2C19 inhib 47, CYP2C9 inhib 20, CYP2C9 act 0.8 and Cav32 inh -0.61.
COC(=O)c1sc2ccccc2c1-n1cccc1C(=O)C(=O)Nc1ccc(C)cc1 was read as CYP2C19 activ 0.6, CYP2C19 inhib 38, CYP2C9 inhib 100*, CYP2C9 act 0 and Cav32 inh -3.8.
Screening Cc1c(C(N)=O)sc(N)c1C(=O)OC(C)C returned CYP2C19 activ 0.8, CYP2C19 inhib 21, CYP2C9 inhib 16, CYP2C9 act 0.8 and Cav32 inh -0.37.
Screening S=C1N(c2ccccc2)C(c2cccc3ccccc23)N2CCCN12 (stereo not drawn) returned CYP2C19 activ 0.8, CYP2C19 inhib 18, CYP2C9 inhib 34, CYP2C9 act 0.7 and Cav32 inh 0.19.
Screening COc1ccc(Cl)cc1-n1c(C)cc(C=O)c1C returned CYP2C19 activ 0.1, CYP2C19 inhib 87*, CYP2C9 inhib 60*, CYP2C9 act 0.4 and Cav32 inh -0.32.
`COC(=O)[C@@]1(Cc2ccc(F)cc2)[C@H]2c3cc(C(=O)N(C)C)n(Cc4nc5ccccc5[nH]4)c3C[C@H]2CN1C(=O)c1ccccc1` gave Cav32 inh -2.3.
O=C(c1cccs1)N1CCC(c2nc3c(nnn3Cc3ccccc3)c(=O)[nH]2)CC1 was read as CYP2C19 activ 0.9, CYP2C19 inhib 9, CYP2C9 inhib 59*, CYP2C9 act 0.4 and Cav32 inh 0.21.
For COC(=O)c1ccccc1Nc1ccccc1 the results were CYP2C19 activ 1.1, CYP2C19 inhib -9, CYP2C9 inhib 2, CYP2C9 act 1 and Cav32 inh -0.46.
`O=C(C1CCCO1)N1CCC(O)(c2ccccc2)CC1` (stereo not drawn) gave CYP2C19 activ 0.8, CYP2C19 inhib 19, CYP2C9 inhib -1, CYP2C9 act 1 and Cav32 inh 0.036.
`COc1cccc2c(=O)n(CC(=O)N3CCCc4ccccc43)ccc12` gave CYP2C19 activ 0.1, CYP2C19 inhib 87*, CYP2C9 inhib 46, CYP2C9 act 0.5 and Cav32 inh 0.19.
CCOC(=O)N1CCN(c2nc(-c3ccc(OC)cc3)no2)CC1 was read as CYP2C19 activ 0.8, CYP2C19 inhib 23, CYP2C9 inhib 22, CYP2C9 act 0.8 and Cav32 inh 0.14.
For CCn1c(SCC(=O)c2ccc(OC)cc2)nnc1C(C)NC(=O)c1ccc(OC)cc1 (stereo not drawn) the results were CYP2C19 activ 0.7, CYP2C19 inhib 28, CYP2C9 inhib 17, CYP2C9 act 0.8 and Cav32 inh 0.41.
Screening O=C(Nc1cccc(Cl)c1)N(Cc1nc2ccccc2c(=O)[nH]1)C1CCCC1 returned CYP2C19 activ 1.1, CYP2C19 inhib -8, CYP2C9 inhib 19, CYP2C9 act 0.8 and Cav32 inh -6*.
`Cc1ccc(C)c(SCC(=O)OCC(=O)c2ccco2)c1` gave CYP2C19 activ 1, CYP2C19 inhib 2, CYP2C9 inhib -16, CYP2C9 act 1.2 and Cav32 inh 0.99.
`O=C(Cn1cnc2ccccc2c1=O)N(Cc1ccco1)c1ccc(O)cc1` gave CYP2C19 activ 0.8, CYP2C19 inhib 21, CYP2C9 inhib 34, CYP2C9 act 0.7 and Cav32 inh 0.41.
`Cc1cc(NC(c2cccnc2)c2ccc3cccnc3c2O)no1` (stereo not drawn) gave CYP2C19 activ 0.7, CYP2C19 inhib 30, CYP2C9 inhib 34, CYP2C9 act 0.7 and Cav32 inh 0.95.
For CCOC(=O)c1c(C)n(C)c2ccc(OC(C)C(=O)OC)cc12 (stereo not drawn) the results were CYP2C19 activ 0.5, CYP2C19 inhib 51*, CYP2C9 inhib 64*, CYP2C9 act 0.4 and Cav32 inh -0.86.
`CCOC(=O)CC(/C(C)=N\O)c1ccccc1` (stereo not drawn) gave CYP2C19 activ 0.5, CYP2C19 inhib 51*, CYP2C9 inhib -4, CYP2C9 act 1 and Cav32 inh 0.41.
CCOc1ccc(CNC(=O)c2cc3oc4ccccc4c3n2C)cc1 was read as CYP2C19 activ 0.8, CYP2C19 inhib 23, CYP2C9 inhib 52*, CYP2C9 act 0.5 and Cav32 inh 0.46.
Screening Cc1cccn2cc(CCNC(=O)c3ccc(Br)o3)nc12 returned CYP2C19 activ 0.8, CYP2C19 inhib 22, CYP2C9 inhib 7, CYP2C9 act 0.9 and Cav32 inh 0.09.
Screening COc1ccc(CNC(=O)Oc2ccccc2)cc1Cl returned CYP2C19 activ 0.4, CYP2C19 inhib 63*, CYP2C9 inhib -140, CYP2C9 act 2.4* and Cav32 inh -5.2*.
Cc1c(C(=O)OCC2CCCO2)[nH]c2c1C(=O)CC(c1ccc(N(C)C)cc1)C2 (stereo not drawn) was read as CYP2C19 activ 0.8, CYP2C19 inhib 21, CYP2C9 inhib 92*, CYP2C9 act 0.1 and Cav32 inh -0.91.
For CCOc1ccc(CCNS(=O)(=O)c2cnc[nH]2)cc1OCC the results were CYP2C19 activ 0.3, CYP2C19 inhib 68*, CYP2C9 inhib 94*, CYP2C9 act 0.1 and Cav32 inh 0.29.

Bioassay records (PubChem BioAssay)
